Results taken from PubChem BioAssay (NCI).
The panel holds about 83,000 compounds, 20% with a hit somewhere; the sample as a whole holds those more often.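 The test compound was applied at a single concentration to cells in 96-well plates for 48 hours, and percent growth was recorded.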 Activity calls are given as the source filed them. How the source made its calls: active means growth percent below 10; inactive means the rest.

What was measured:
Test in all cases: NCI-60 one-dose screen, 48 h (100 = growth as untreated, 0 = no growth, -100 = all killed)
Conditions in all cases: 10 µM unless noted
[1] = test system: SK-MEL-2 melanoma
[2] = test system: EKVX NSCLC
[3] = test system: SN12C renal
[4] = test system: UO-31 renal
[5] = test system: TK-10 renal
[6] = test system: ACHN renal
[7] = test system: CAKI-1 renal
[8] = test system: A498 renal
[9] = test system: CCRF-CEM leukemia
[10] = test system: MOLT-4 leukemia
[11] = test system: SR leukemia
[12] = test system: RPMI-8226 leukemia
[13] = test system: OVCAR-8 ovarian
[14] = test system: OVCAR-5 ovarian
[15] = test system: OVCAR-4 ovarian
[16] = test system: SK-OV-3 ovarian
[17] = test system: IGROV1 ovarian
[18] = test system: OVCAR-3 ovarian
[19] = test system: HS 578T breast
[20] = test system: NCI/ADR-RES ovarian

Measured: growth

C=C1CC2(OC1=O)C(=O)Nc1ccccc12 (stereo not given)
active: [6] 7.77% | [9] 0.987% | [11] 5.16% | [18] 6.75%
inactive: [1] 92.5% | [2] 74.4% | [3] 40.5% | [4] 19.7% | [5] 22.3% | [7] 31.5% | [8] 72.8% | [10] 18.7% | [12] 24.4% | [13] 89.4% | [14] 66% | [15] 37.3% | [16] 115% | [17] 63% | [19] 83.1% | [20] 66.5%

CN(CC(=O)N(Cc1ccc(C2CCCCC2)cc1)c1ccc(C(=O)NO)cc1)S(=O)(=O)c1c(F)c(F)c(F)c(F)c1F
active: [11] -4.55%
inactive: [1] 81.2% | [2] 106% | [3] 86.1% | [4] 69.1% | [5] 87.4% | [6] 79.6% | [7] 87.4% | [8] 95.7% | [9] 41.9% | [10] 39.2% | [12] 62.8% | [13] 49.8% | [14] 104% | [15] 84.4% | [16] 111% | [17] 28.6% | [18] 81.7% | [19] 91.6% | [20] 90.2%

COc1ccccc1/C=C(/C(=O)c1ccccc1)c1ccccc1
inactive: [1] 94.5% | [2] 109% | [3] 102% | [4] 75.4% | [5] 119% | [6] 99.8% | [7] 92.8% | [8] 111% | [9] 104% | [10] 75.1% | [11] 94.7% | [12] 96.9% | [13] 87.7% | [14] 128% | [15] 94.2% | [16] 103% | [17] 96.7% | [18] 102% | [19] 100% | [20] 92.1%

O=C1c2cc3c(cc2-c2c1c1cc(Cl)c(Cl)cc1c(=O)n2CCCn1ccnc1)OCO3
inactive: [1] 22.7% | [2] 35.7% | [5] 34.3% | [7] 11.9% | [14] 25.9% | [15] 30.1% | [17] 24.4% | [19] 66.7%
active: [3] -4.67% | [4] 1.1% | [6] -6.04% | [8] -29.9% | [9] 2.94% | [10] -24.9% | [11] -13.4% | [12] -0.183% | [13] 8.55% | [16] -3.8% | [18] 5.18% | [20] 4.47%

O=C(O)c1ccccc1Nc1cccc(S(F)(F)(F)(F)F)c1
inactive: [1] 83.6% | [2] 99.3% | [3] 96.4% | [4] 85.6% | [5] 87.8% | [6] 98.4% | [7] 94.6% | [8] 95.1% | [9] 98.4% | [10] 88.1% | [11] 99.1% | [12] 100% | [13] 98.9% | [14] 115% | [15] 102% | [16] 87.4% | [17] 99.8% | [18] 95% | [19] 99.2% | [20] 106%

COc1ccc(S(=O)(=O)NCCNc2nccc(-c3c(-c4cccc([N+](=O)[O-])c4)nc4sccn34)n2)cc1
inactive: [1] 100% | [2] 82.1% | [3] 70.3% | [4] 49.3% | [5] 108% | [6] 62.4% | [7] 68.1% | [8] 63.7% | [9] 75.2% | [10] 60.7% | [11] 78.4% | [12] 74% | [13] 83.7% | [14] 126% | [15] 63.1% | [16] 102% | [17] 67.3% | [18] 88.3% | [19] 91.1% | [20] 82%

O=C1c2cccnc2C(=O)c2c1c(C(=O)OCCN1CCCCC1)c1ccccn21
inactive: [8] 47.3%
active: [1] -45.4% | [2] 4.44% | [3] -68.8% | [4] -12.7% | [5] -14.3% | [6] -66% | [7] 2.16% | [9] -8.77% | [10] -19.1% | [11] -23.9% | [12] -29.9% | [13] -58.2% | [14] -27.8% | [15] 0.138% | [16] -36.8% | [17] -16.7% | [18] -2.68% | [19] -0.578% | [20] -25.5%

CCOC(=O)c1cnc2cc(Cl)c(F)cc2c1Nc1cccc(NS(C)(=O)=O)c1
inactive: [1] 113% | [2] 90.8% | [3] 100% | [4] 73.3% | [5] 124% | [6] 93.5% | [7] 86.2% | [8] 78.9% | [9] 103% | [10] 99.9% | [11] 112% | [12] 105% | [13] 102% | [14] 93.2% | [15] 95.5% | [16] 111% | [17] 91% | [18] 102% | [19] 93.7% | [20] 81%

COc1ccccc1N1CCN(CCn2c(=O)c3c(c4ccccc4n3C)n(C)c2=O)CC1
inactive: [1] 60.2% | [2] 106% | [3] 81.8% | [4] 77.6% | [5] 78.9% | [6] 98.5% | [7] 101% | [8] 109% | [9] 102% | [10] 88.1% | [11] 78% | [12] 109% | [13] 85% | [14] 111% | [15] 114% | [16] 93.6% | [17] 104% | [18] 103% | [19] 98.5% | [20] 100%

Clc1nc(Cl)c2c3c(sc2n1)CCCC3
active: [10] -27.8% | [11] -36.4% | [12] 1.89% | [18] -35.9%
inactive: [1] 20% | [2] 89.8% | [3] 27.5% | [4] 65.6% | [5] 91% | [6] 45.1% | [7] 64.2% | [8] 127% | [9] 10.7% | [13] 39.8% | [14] 96.5% | [15] 44.1% | [16] 107% | [17] 38.4% | [19] 76.2% | [20] 99.7%

COc1c2ccccc2c(OC)c2[nH]c(=O)ccc12
inactive: [1] 64.2% | [2] 27.8% | [3] 40.5% | [4] 59.9% | [5] 110% | [6] 65.1% | [7] 81% | [8] 48.3% | [10] 69.4% | [11] 22.2% | [12] 55.2% | [13] 87% | [14] 75.4% | [15] 60.4% | [16] 92.6% | [17] 81.5% | [18] 59.2% | [19] 32.8% | [20] 57.6%
active: [9] -58.7%

Cn1c2c(Cl)c(Cl)ccc2c2ccn3c(=O)c4ccccc4nc3c21
inactive: [1] 107% | [2] 80.8% | [3] 104% | [4] 70.1% | [5] 162% | [6] 93% | [7] 89.1% | [8] 120% | [9] 80.8% | [10] 94.7% | [11] 75.9% | [12] 98.8% | [13] 95.5% | [14] 96.8% | [15] 92.1% | [16] 88.9% | [17] 54.4% | [18] 113% | [19] 103% | [20] 99.4%

COC(=O)[C@@H]1CC[C@]2(C)[C@H](CC[C@@H]3O[C@@]32C)[C@@]1(C)CC(=O)c1ccoc1
inactive: [1] 78.2% | [2] 105% | [3] 92.7% | [4] 97% | [5] 84% | [6] 105% | [7] 106% | [8] 88.6% | [9] 102% | [10] 94.8% | [11] 86.6% | [12] 91.2% | [13] 102% | [14] 109% | [15] 127% | [16] 103% | [17] 105% | [18] 105% | [19] 88.2% | [20] 103%

COc1cc(NCCCCCN=C(N)NC(N)=NC(C)C)c2ncccc2c1
inactive: [1] 20.1% | [2] 42.2% | [3] 25.9% | [4] 76.7% | [5] 66.7% | [6] 105% | [7] 100% | [8] 110% | [9] 25.3% | [10] 27.9% | [11] 46.3% | [12] 37.6% | [13] 23.8% | [14] 71.5% | [16] 83.3% | [19] 64% | [20] 99.5%
active: [15] -16.7% | [17] -13.1% | [18] -39.8%

S=c1[nH]nc(CSc2ncnc3c2c(-c2ccccc2)cn3-c2ccc(Cl)cc2)o1
inactive: [1] 105% | [2] 92% | [3] 92.8% | [4] 73% | [5] 114% | [6] 92.7% | [7] 76.2% | [8] 94.7% | [9] 90.2% | [10] 98.1% | [11] 105% | [12] 98% | [13] 97.5% | [14] 104% | [15] 95.4% | [16] 78.2% | [17] 92.3% | [18] 101% | [19] 94.5% | [20] 99.3%
